In assay [1] the target is Cellular tumor antigen p53 (Homo sapiens) (UniProt P04637). The experiment in a line: TOX21_p53_BLA_p4_ratio: Tox21 HCT-116 p53 Agonism Beta-lactamase Assay, Ratio, Phase 4 (AID 2283601). In a few lines: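 HCT-116 p53 beta-lactamase reporter cells (4000/well) preincubated 5 h, then compound (217-fold dilution of DMSO stock) for 16 h at 37C. CCF4-AM substrate added 2 h at room temperature; 460/530 nm emission ratio fitted upward versus DMSO.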

Assay [2] is described as follows: ACEA_ER_AUC_viability: ACEA Biosciences xCELLigence Real-Time Cell Analysis on Estrogen Receptor Agonism for Viability (AID 2283782).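 Also: hit means loss of impedance signal meaning reduced cell growth or viability.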 In a few lines: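 Read-out: real-time electrical impedance (RT-CES) area under curve, loss of signal taken as reduced viability, normalized to DMSO baseline. T-47D cells, charcoal-stripped serum medium, compounds up to 100 uM final, continuous exposure, 80 h.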

The subject of assay [3] is Thyroperoxidase (TPO), gene 54314. The experiment in a line: CCTE_Simmons_AUR_rTPO: CCTE's Amplex UltraRed Assay for Thyroperoxidase (TPO) Inhibition, Simmons Lab (AID 2283662).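 As to AC50: potency for loss of signal meaning inhibition of peroxidase activity.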 Summed up:
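Cell-free peroxidase activity assay using rat thyroid gland microsomes with excess H2O2 (300 uM) and 25 uM Amplex UltraRed. Compounds tested from 5 nM to 87.5 uM; fluorescence measured after 30 min at 37C, analysed relative to DMSO baseline.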

Assay [4] can be described thus: CCTE_Simmons_CellTiterGLO_HEK293T: Viability Assessment in CCTE's Assays for Thyroperoxidase (TPO) Inhibition, Simmons Lab (AID 2283665).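 As to AC50: cells exposed to compound for 24 h before readout; actives reduce ATP signal below DMSO vehicle meaning cytotoxicity.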 In a few lines: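 Luciferase-coupled ATP content after 24 h exposure gives viability; 8-point series from 5 nM to 87.5 uM final in 0.5% DMSO. Human HEK293T cells, 1% FBS medium, three biological replicates, dichlone positive control.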
(In general: ATP-based viability assays read luminescence as a measure of living cells.)

A short description of assay [5]: CEETOX_H295R_MTT_cell_viability: Viability Assessment in the CeeTox HT-H295R MTT Assay (AID 2283718; active = hit-call score of the fitted dose curve at least 0.9, where 1 is the maximum; inactive = score below 0.9). In a few lines:
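Human H295R adrenal cells, prestimulated 48 h with 10 uM forskolin, were exposed 48 h to chemicals in 0.1% DMSO. Viability was measured in the same wells by MTT (0.5 mg/ml, 4 h, 37 C), absorbance 570/650 nm, as percent of controls.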

Assay [6] has as its target Luciferin 4-monooxygenase (Photinus pyralis) (UniProt P08659). The experiment in a line: CCTE_Simmons_QuantiLum_inhib_2: CCTE's Firefly Luciferase Inhibition Assay, Simmons Lab (AID 2283767).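 As to AC50: potency for inhibitors that lower luciferase luminescence relative to DMSO.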 In a few lines: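 Eight test concentrations, 5 nM up to 87.5 uM final, preincubated 30min at 37C in the dark with purified luciferase (0.5% DMSO final). Detection reagent (150uM D-luciferin, 147uM dATP, 75uM CoA, pH 7.8) injected per well before kinetic luminescence read; three replicates.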

In assay [7] the target is zebrafish Estrogen Receptor (ESR1), esr1 (gene 259252) (UniProt P57717). The experiment in a line: ATG_zfER1_XSP1: Attagene TRANS-FACTORIAL Multi-Species (XSP1) HepG2 Assay for zebrafish Estrogen Receptor (ESR1) (AID 2283772). In a few lines:
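HepG2 cells transiently transfected with a GAL4-UAS reporter and chimeric zebrafish ER-Gal4, dosed 24 h with 3 nM 6-alpha-fluorotestosterone present. Reporter mRNA measured by RT-PCR and capillary electrophoresis; gain of signal versus DMSO.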

For assay [8], the system named is zebrafish Estrogen Receptor (ESR2B), gene 317733. The experiment in a line: ATG_zfER2b_XSP1: Attagene TRANS-FACTORIAL Multi-Species (XSP1) HepG2 Assay for zebrafish Estrogen Receptor (ESR2B) (AID 2283773). In a few lines:
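Multiplexed TRANS format in transfected HepG2 liver cells, chimeric NR-Gal4 from zebrafish ESR2B. 24 h dosing; medium contains 3 nM 6-alpha-fluorotestosterone. mRNA induction by RT-PCR/CE, positive direction vs DMSO.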

Assay [9] deals with frog Estrogen Receptor (ESR2), gene 100174814. The experiment in a line: ATG_frER2_XSP1: Attagene TRANS-FACTORIAL Multi-Species (XSP1) HepG2 Assay for frog Estrogen Receptor (ESR2) (AID 2283774). In a few lines: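 HepG2, transient MRTU transfection (GAL4-UAS reporters, exogenous NR-Gal4 chimeras); 24 h compound exposure; 3 nM 6α-fluorotestosterone co-added; total RNA → RT-PCR → 6-FAM primer extension → HpaI → CE. Positive direction vs DMSO.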

The test system of assay [10] is frog Estrogen Receptor (ESR1), gene 398734. The experiment in a line: ATG_frER1_XSP1: Attagene TRANS-FACTORIAL Multi-Species (XSP1) HepG2 Assay for frog Estrogen Receptor (ESR1) (AID 2283777). In a few lines:
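Transient MRTU transfection, HepG2 (human liver); 24 h dosing, 3 nM 6α-fluorotestosterone co-added; RNA → RT-PCR → 6-FAM labeling → CE; upward activity vs DMSO.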

The subject of assay [11] is zebrafish Estrogen Receptor (ESR2A), gene 317734. The experiment in a line: ATG_zfER2a_XSP1: Attagene TRANS-FACTORIAL Multi-Species (XSP1) HepG2 Assay for zebrafish Estrogen Receptor (ESR2A) (AID 2283778). Summed up:
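Transient transfection of HepG2 (human liver) with MRTU constructs; chemical dosing for 24 h; medium contained 3 nM 6-alpha-fluorotestosterone to partly stimulate AR. RT-PCR/CE fluorescence of reporter transcripts; positive direction vs DMSO.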

In assay [12] the target is chicken Estrogen Receptor (ESR1), ESR1 (gene 396099) (UniProt P06212). The experiment in a line: ATG_chERa_XSP1: Attagene TRANS-FACTORIAL Multi-Species (XSP1) HepG2 Assay for chicken Estrogen Receptor (ESR1) (AID 2283779). In a few lines: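 Read-out: fluorescent reporter mRNA fragments resolved by capillary electrophoresis after RT-PCR and HpaI digestion. Transfected HepG2 cells carried chimeric NR-Gal4 constructs, were dosed 24 h with 3 nM 6-alpha-fluorotestosterone added, and activity was fitted upward relative to DMSO.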

Assay [13] deals with turtle Estrogen Receptor (ESR1), gene 101933533. The experiment in a line: ATG_trERa_XSP1: Attagene TRANS-FACTORIAL Multi-Species (XSP1) HepG2 Assay for turtle Estrogen Receptor (ESR1) (AID 2283781). In a few lines:
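Transfect HepG2 with reporter units → dose chemical 24 h (medium has 3 nM 6-alpha-fluorotestosterone) → isolate RNA, RT-PCR → FAM primer extension, HpaI digest → capillary electrophoresis; gain of signal vs DMSO.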

A further assay concerns the target AR (gene 367) (UniProt P10275). The experiment in a line: ACEA_AR_agonist_80hr: ACEA Biosciences xCELLigence Real-Time Cell Analysis on Androgen Receptor Agonism for Proliferation (AID 2283783).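 Also: hits increase impedance growth signal above DMSO baseline.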 Summed up:
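Impedance (RT-CES) growth signal at 80 h post-dose; 22Rv1 cells, 8-pt 1:4 series, top 100 uM final, DMSO ≤0.5%; duplicate plates; gain-of-signal fit relative to DMSO baseline.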

Assay [14] can be described thus: ACEA_AR_agonist_AUC_viability: ACEA Biosciences xCELLigence Real-Time Cell Analysis on Androgen Receptor Agonism for Viability (AID 2283775). Summed up:
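22Rv1 cells; impedance growth kinetics; 8-pt 1:4 dilutions from 100 uM top final, ≤0.5% DMSO; n = 2; 80 h read; AUC viability, loss-of-signal vs DMSO.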

Results filed as inconclusive are left out. Calls of active or inactive are those of the source. The calls were made as follows, unless noted: active = hit-call score of the fitted dose curve at least 0.9, where 1 is the maximum; inconclusive = response in the unintended direction; inactive = score below 0.9.

This is an account of results in PubChem BioAssay (EPA / NIEHS).

In general, AC50 refers to the concentration giving half of the maximal activity seen.

Cellular tumor antigen p53 (Homo sapiens), sequence (P04637 whole entry, looked up): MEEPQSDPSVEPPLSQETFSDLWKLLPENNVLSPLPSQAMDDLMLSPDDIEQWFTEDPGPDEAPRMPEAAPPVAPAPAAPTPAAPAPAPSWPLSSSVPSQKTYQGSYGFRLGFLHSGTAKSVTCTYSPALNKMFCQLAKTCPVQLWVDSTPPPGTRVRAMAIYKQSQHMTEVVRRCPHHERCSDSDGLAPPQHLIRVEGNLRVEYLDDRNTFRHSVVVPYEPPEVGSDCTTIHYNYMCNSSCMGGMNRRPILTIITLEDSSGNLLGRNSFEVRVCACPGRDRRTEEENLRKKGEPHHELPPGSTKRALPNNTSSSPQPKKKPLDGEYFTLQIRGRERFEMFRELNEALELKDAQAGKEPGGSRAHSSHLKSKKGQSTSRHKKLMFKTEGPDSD
Luciferin 4-monooxygenase (Photinus pyralis), sequence (P08659 whole entry, looked up): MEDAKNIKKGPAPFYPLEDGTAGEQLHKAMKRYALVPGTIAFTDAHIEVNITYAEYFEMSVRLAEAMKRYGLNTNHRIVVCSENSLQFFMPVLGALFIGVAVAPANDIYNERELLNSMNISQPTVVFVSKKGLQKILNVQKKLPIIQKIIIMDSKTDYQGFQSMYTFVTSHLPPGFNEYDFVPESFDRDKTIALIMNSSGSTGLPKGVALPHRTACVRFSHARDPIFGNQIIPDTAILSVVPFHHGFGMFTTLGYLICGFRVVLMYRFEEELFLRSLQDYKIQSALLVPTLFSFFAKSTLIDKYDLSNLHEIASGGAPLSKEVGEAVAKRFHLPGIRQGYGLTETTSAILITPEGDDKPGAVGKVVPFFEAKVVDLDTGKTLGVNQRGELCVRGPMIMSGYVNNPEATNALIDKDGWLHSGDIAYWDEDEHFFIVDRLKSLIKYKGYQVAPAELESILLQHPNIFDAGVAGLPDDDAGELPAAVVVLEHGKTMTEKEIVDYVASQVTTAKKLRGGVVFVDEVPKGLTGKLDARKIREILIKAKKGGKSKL
chicken Estrogen Receptor (ESR1), ESR1 (gene 396099), sequence (P06212 whole entry, looked up, the tested form may be a part): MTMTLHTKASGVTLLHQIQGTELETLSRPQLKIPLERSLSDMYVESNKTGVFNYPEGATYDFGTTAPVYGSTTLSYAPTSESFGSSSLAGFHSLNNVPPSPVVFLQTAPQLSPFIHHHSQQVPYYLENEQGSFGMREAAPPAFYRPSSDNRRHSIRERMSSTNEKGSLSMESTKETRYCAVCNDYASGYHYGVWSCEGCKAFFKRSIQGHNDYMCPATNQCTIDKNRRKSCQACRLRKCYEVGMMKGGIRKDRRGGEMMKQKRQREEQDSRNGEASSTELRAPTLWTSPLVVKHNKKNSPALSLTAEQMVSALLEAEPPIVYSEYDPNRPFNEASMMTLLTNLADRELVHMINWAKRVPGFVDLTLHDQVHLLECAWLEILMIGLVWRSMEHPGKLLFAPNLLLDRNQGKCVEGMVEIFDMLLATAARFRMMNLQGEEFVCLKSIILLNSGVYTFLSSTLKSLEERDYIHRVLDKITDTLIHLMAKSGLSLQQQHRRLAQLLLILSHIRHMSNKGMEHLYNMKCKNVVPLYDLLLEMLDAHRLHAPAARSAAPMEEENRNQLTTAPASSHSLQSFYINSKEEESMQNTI
AR (gene 367), sequence (P10275 whole entry, looked up): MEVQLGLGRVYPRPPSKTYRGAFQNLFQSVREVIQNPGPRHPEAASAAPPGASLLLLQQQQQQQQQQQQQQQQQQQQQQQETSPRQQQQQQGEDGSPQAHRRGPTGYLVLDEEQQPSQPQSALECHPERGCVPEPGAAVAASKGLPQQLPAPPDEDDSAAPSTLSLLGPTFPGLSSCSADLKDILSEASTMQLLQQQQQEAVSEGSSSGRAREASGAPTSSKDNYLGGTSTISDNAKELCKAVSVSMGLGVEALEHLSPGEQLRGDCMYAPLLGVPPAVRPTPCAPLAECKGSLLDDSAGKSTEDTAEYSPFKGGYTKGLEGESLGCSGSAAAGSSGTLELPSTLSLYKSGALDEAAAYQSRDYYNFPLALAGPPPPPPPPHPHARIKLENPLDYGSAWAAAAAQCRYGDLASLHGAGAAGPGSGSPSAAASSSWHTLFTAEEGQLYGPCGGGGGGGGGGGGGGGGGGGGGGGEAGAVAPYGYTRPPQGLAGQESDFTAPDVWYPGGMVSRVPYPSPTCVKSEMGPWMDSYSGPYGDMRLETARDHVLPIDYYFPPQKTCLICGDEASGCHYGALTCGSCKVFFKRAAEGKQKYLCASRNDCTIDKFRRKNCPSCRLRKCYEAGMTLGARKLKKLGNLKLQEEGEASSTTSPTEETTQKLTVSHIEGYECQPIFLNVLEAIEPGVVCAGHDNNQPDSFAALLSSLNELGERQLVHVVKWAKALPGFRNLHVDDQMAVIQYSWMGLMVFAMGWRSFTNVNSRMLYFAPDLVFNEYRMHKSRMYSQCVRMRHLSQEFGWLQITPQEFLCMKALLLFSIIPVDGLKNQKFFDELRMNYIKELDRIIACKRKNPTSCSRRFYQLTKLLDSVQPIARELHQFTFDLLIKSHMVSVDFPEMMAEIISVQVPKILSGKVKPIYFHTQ
zebrafish Estrogen Receptor (ESR1), esr1 (gene 259252), sequence (P57717 whole entry, looked up, the tested form may be a part): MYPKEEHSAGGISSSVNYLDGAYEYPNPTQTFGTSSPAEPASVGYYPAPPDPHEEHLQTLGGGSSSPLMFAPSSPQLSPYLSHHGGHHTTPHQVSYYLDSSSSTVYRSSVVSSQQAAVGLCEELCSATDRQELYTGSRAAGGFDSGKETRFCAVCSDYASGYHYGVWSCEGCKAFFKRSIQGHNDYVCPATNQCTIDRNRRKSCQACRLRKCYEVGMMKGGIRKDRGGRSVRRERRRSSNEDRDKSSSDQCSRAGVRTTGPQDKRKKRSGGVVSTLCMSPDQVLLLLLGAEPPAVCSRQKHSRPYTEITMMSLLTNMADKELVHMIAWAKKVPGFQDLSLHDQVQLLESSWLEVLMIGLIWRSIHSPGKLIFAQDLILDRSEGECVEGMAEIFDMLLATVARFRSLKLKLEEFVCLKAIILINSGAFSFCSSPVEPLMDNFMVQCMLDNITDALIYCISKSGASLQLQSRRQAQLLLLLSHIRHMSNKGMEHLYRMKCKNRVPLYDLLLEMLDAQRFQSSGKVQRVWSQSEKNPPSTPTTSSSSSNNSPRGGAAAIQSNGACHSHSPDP

Take `Cc1ccc2c(c1)OCC(=O)CO2`: the outcome in assay [1] and in [2] was inactive.

Consider `C[C@]12CC[C@H]3C(=CCc4cc(O)ccc43)[C@@H]1CCC2=O`, for which the outcome (in assay [1]; in [5]; with AR (gene 367)) was inactive. The AC50 is 13.9 µM (active) in assay [3]; 87.7 µM (active) in assay [4]; 47 µM (active) in assay [6]; 23.1 nM (active) in assay [7]; 17.2 nM (active) in [8]; 19.6 nM (active) in assay [9]. The half-maximal activity concentration (AC50) in [10] was 20.2 nM (active); in assay [11] it was 13.9 nM (active); in assay [12] it was 6.59 nM (active); in assay [13] it was 5.94 nM (active).

For `Cc1ccc([N+](=O)[O-])c(C)c1`, the outcome in [1] and in assay [14] was inactive.

Consider `CCC/C=C/CO`, for which the result in assay [1] and in [2] was inactive.

As to `CO[Si](CCCOCC1CO1)(OC)OC` (stereo not drawn), in assay [1], the result was inactive. Further, the half-maximal activity concentration (AC50) in assay [2] is 76.8 µM (active).

Consider `CCCCC(CC)COC(=O)c1ccc(N(C)C)cc1` (stereo not drawn), for which the outcome in assay [1], in assay [5] and in assay [14] was inactive. Further, the AC50 in assay [2] was 87.8 µM (active).

With `O=C1C=CC(=O)N1c1ccc(Cc2ccc(N3C(=O)C=CC3=O)cc2)cc1`, the values for the AC50 in assay [1] and in assay [2] were 68 µM (active) and 25.1 µM (active), respectively.

As for `CCOC(=O)C1CC(=O)C(=C(O)C2CC2)C(=O)C1` (stereo not drawn), the result in assay [1] and in assay [14] was inactive.

Regarding `CC(C)OC=O`, the outcome in assay [1], in assay [3], in assay [4], in assay [6] and in assay [14] was inactive.

For `CC(C)CC=C(C=O)c1ccccc1`, the outcome in assay [1] was inactive.

With `CCCCCCCC/C=C\CCCCCCCC(=O)N(C)CC(=O)O`, the AC50 in assay [1] was 83.7 µM (active); in assay [3], 16.4 µM (active); in [4] it was 24.4 µM (active); in assay [2], 83.4 µM (active). The compound was classed as inactive in assay [6].

With `CC(C)(C)C(=O)C1C(=O)c2ccccc2C1=O`, the outcome in assay [1] was inactive. Also, the AC50 in [2] is 88.2 µM (active).

As for `COC(=O)c1ccc(C=O)cc1`, the result in [1] and in [2] was inactive.

`CSc1ccc(Cl)cc1`: the outcome in assay [1] and in assay [2] was inactive.

As for `CCCCCC/C=C/CCCCCCCC(=O)O`, in assay [1], the result was inactive. For the same compound, the AC50 in assay [2] was 50 µM (active).
